For 20 compounds, growth inhibition results are on record in PubChem BioAssay (NCI).

Assay [1] is described as follows: NCI Yeast Anticancer Drug Screen. Data for the rad50 strain (AID 155).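 Also: 0% = growth of vehicle-only cultures of the same strain.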 Particulars: S. cerevisiae rad50 strain growth inhibition; at 50.0 µM; stronger effect = higher value. The essentials: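 Cells are treated with compound, grown, and their growth is then scored against vehicle-only cultures of the same repair-deficient yeast strain.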
Assay [2] can be described thus: NCI Yeast Anticancer Drug Screen. Data for the mec2-1 strain (AID 157). Particulars: S. cerevisiae mec2-1 strain, at 50.0 µM, stronger effect = higher value. The essentials: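 Test agents were screened against the mec2-1 yeast strain, with defined DNA repair or cell cycle alteration. Growth was scored as inhibition against vehicle-only controls.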
A short description of assay [3]: NCI Yeast Anticancer Drug Screen. Data for the sgs1 mgt1 strain (AID 161).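 Also: 0% = growth of cultures given vehicle only.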 Particulars: S. cerevisiae sgs1 mgt1 strain, at 50.0 µM, stronger effect = higher value. The essentials: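 Inhibition of yeast growth, normalised to vehicle-treated controls, is reported for a strain bearing genetic alterations in DNA damage repair.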
Assay [4] in a line: NCI Yeast Anticancer Drug Screen. Data for the cln2 rad14 strain (AID 165).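 Also: 0% = growth equal to vehicle treated cultures.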 Particulars: S. cerevisiae cln2 rad14 strain, at 50.0 µM, stronger effect = higher value. The essentials: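 Growth of compound-exposed yeast (cln2 rad14 genotype) measured and expressed as inhibition relative to vehicle.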
Assay [5] is described as follows: NCI Yeast Anticancer Drug Screen. Data for the bub3 strain (AID 167). Particulars: S. cerevisiae bub3 mutant strain, at 50.0 µM, stronger effect = higher value. The method in brief: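 Part of a panel of yeast mutants defective in DNA damage repair or cell cycle regulation. Each strain is grown with compound, and inhibition is calculated relative to solvent-treated cultures.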

A short description of assay [6]: NCI Yeast Anticancer Drug Screen. Data for the mlh1 rad18 strain (AID 175). Particulars: S. cerevisiae mlh1 rad18 strain growth inhibition; at 50.0 µM; stronger effect = higher value. The essentials:
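In this whole-cell yeast screen, a strain with altered DNA damage repair is challenged with compound, and its growth is measured against matched vehicle-treated controls.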

The panel holds about 79,000 compounds, 15% with a hit somewhere; the sample as a whole holds those more often. Values without a mark were called inactive. Calls of active or inactive are those of the source. Rule as the data show it: active = growth inhibition above about 70%; inactive = the rest.

For the compound `NC(CSSCC(N)Cc1ccccc1)Cc1ccccc1` (stereo not given), the growth inhibition in assay [1] is -4.25%; in assay [2], -9.45%; in assay [3], -9.2%; in assay [4] it was 14.8%; in assay [5], -27.5%; in assay [6], 25.9%.

`O=C1OC2c3ccccc3C3CC(=O)C2C13` (stereo not given): the growth inhibition in assay [1] is 10.2%; in assay [2], -5.7%; in assay [3], 9.35%; in assay [4] it was 6.25%; in assay [5], 1.25%; in assay [6], 7.65%.

As to `O=C(O)C1C2C=CC(O2)C1C(=O)NCc1ccncc1` (stereo not given), the growth inhibition in assay [1] was -10%; in assay [2], 14.7%; in assay [3], -7.8%; in assay [4], -30.1%; in assay [5], -32.5%; in assay [6] it was 3.35%.

For `Cc1ncc(CO)c(CN)c1O`, the growth inhibition in assay [1] was -0.55%; in assay [2], -21.4%; in assay [3], -38%; in assay [4], -23.4%; in assay [5], -28.4%; in assay [6], -1.75%.

In the case of `c1ccc(-c2nc(-c3ccccc3)n3nc4c(c3c2-c2ccccc2)CCCCCC4)cc1`, the growth inhibition is -6.65% in assay [1]; 5.65% in assay [2]; -19.6% in assay [3]; -8.55% in assay [4]; -0.35% in assay [5]; 0.2% in assay [6].

Take `COC(=O)[C@H](Cc1ccc(OC(C)(C)C)cc1)N[C@H](C)C(=O)N[C@@H](Cc1ccccc1)C(=O)OCc1ccccc1`: the growth inhibition in assay [1] was 35.5%; in assay [2] it was 35.1%; in assay [3], 50.1%; in assay [4] it was 67%; in assay [5] it was 62.4%; in assay [6], 57%.

For the compound `O=[N+]([O-])c1ccccc1S(=O)(=O)NC1c2ccccc2Oc2ccccc21`, the growth inhibition in assay [1] was 31.9%; in assay [2], 28.3%; in assay [3], 19.4%; in assay [4], 2.75%; in assay [5], -0.8%; in assay [6] it was 43.6%.

Turning to `c1ccc(COC2COC(OCc3ccccc3)C(OCc3ccccc3)C2OCc2ccccc2)cc1` (stereo not given), the growth inhibition is 1.05% in assay [1]; -3.45% in assay [2]; 3.4% in assay [3]; -36.4% in assay [4]; 12.4% in assay [5]; -3.3% in assay [6].

On to `Oc1ccc2c(c1)OCC(O)(c1ccccc1O)C2` (stereo not given), for which the growth inhibition in assay [1] was 23.8%; in assay [2] it was -1.95%; in assay [3], 6.3%; in assay [4], 7.95%; in assay [5], 23.2%; in assay [6] it was 15.3%.

Consider `COc1cc(S(=O)(=O)O)ccc1N=N/C(=N\Nc1ccc(S(=O)(=O)O)cc1OC)C(N)=O`, for which the growth inhibition is -42.1% in assay [1]; 5.55% in assay [2]; 8.9% in assay [3]; 18.6% in assay [4]; -1.95% in assay [5]; 7.7% in assay [6].

Regarding `CCCCCCCCCCS(C)(=O)=O`, the growth inhibition in assay [1] is -19.4%; in assay [2], -3.95%; in assay [3], -7.25%; in assay [4], -16.4%; in assay [5] it was -24.9%; in assay [6], -24.6%.

As to `OCCCCCCCCCCCO`, the growth inhibition in assay [1] is 16.9%; in assay [2], 2.3%; in assay [3] it was 4.35%; in assay [4] it was -15.5%; in assay [5], 12.6%; in assay [6], -19.9%.

As for `NC(=O)CCCCCCCC(=O)O`, the growth inhibition in assay [1] was -0.9%; in assay [2] it was -5.7%; in assay [3] it was -13.4%; in assay [4], 1.45%; in assay [5] it was -10.6%; in assay [6] it was -22.9%.

With `CCOCCOCCOCc1nc(C#N)c(N)o1`, the growth inhibition was -35.6% in assay [1]; -23.3% in assay [2]; -27.8% in assay [3]; -14.8% in assay [4]; -30.5% in assay [5]; -63.4% in assay [6].

As for `FC(F)(F)c1nc(Nc2ccccc2)c2[nH]cnc2n1`, the growth inhibition in assay [1] was -16.4%; in assay [2], 4.55%; in assay [3], 2.45%; in assay [4] it was -20.9%; in assay [5], 12.2%; in assay [6] it was -4.6%.

Take `OC/C(I)=C(I)\C(I)=C(\I)CO`: the growth inhibition in assay [1] is 99.2% (active); in assay [2], 99.3% (active); in assay [3], 99.5% (active); in assay [4], 99.4% (active); in assay [5], 98.7% (active); in assay [6], 99.4% (active).

As for `COc1ccc(Cc2c(O)ccc3ccccc23)cc1`, the growth inhibition was 98.6% (active) in assay [1]; 99.4% (active) in assay [2]; 99% (active) in assay [3]; 95.8% (active) in assay [4]; 98.3% (active) in assay [5]; 99.2% (active) in assay [6].

For the compound `O=C(Nc1cccc(Cl)c1)C(Br)C(Br)c1ccccc1` (stereo not given), the growth inhibition in assay [1] is 97.8% (active); in assay [2] it was 99.2% (active); in assay [3] it was 99.3% (active); in assay [4], 99.2% (active); in assay [5], 98.5% (active); in assay [6], 98.7% (active).

Consider `CS(=O)(=O)OC[C@@H](O)[C@@H](O)COS(C)(=O)=O`, for which the growth inhibition was -2.15% in assay [1]; 7.4% in assay [2]; -1.85% in assay [3]; -57.1% in assay [4]; 3.55% in assay [5]; -6.85% in assay [6].

For the compound `CC(=O)Oc1ccccc1C1CCCCC1`, the growth inhibition is -1.7% in assay [1]; -28.6% in assay [2]; -2.5% in assay [3]; 17.2% in assay [4]; -11.9% in assay [5]; 0.9% in assay [6].
